Hit rate of the full screen: of about 69,000 compounds, about 8,600 (12%) showed an effect of 50% or more. The full list was thinned out, with strong results kept by preference.

For this experiment, the system named is Plasmodium berghei. Description: Screen against P. berghei liver stage (PbLuc), transformed with Luciferase, at 10uM. The format is functional, HepG2. The settings on record: tested at 10 uM.
As to `CCNC(=O)C1CCN(Cc2csc(-c3ccc(C)o3)n2)CC1`, the INHIBITION was found to be 20.2%.

In the case of `CC(C)c1noc(CN2CCN(C(=O)c3ccncc3F)CC2)n1`, the INHIBITION is listed as -29.1%.

Take `O=C(C1CCCC1)N1CCCC([C@@H]2C[C@H](C(F)F)n3ncnc3N2)C1` (stereo not given in full): the INHIBITION is listed as 0.788%.

Take `CN(Cc1ccco1)[C@@H]1CN(Cc2ccsc2)C[C@@H]2CCCO[C@@H]21`: the INHIBITION is on record as 17.5%.

On to `COc1cccc(-n2cc3[nH]c(=O)n(Cc4cccc(F)c4)n3c2=O)c1`, for which the INHIBITION is 36.3%.

On to `Cc1cc(CN(C)C(=O)C(c2ccccc2F)N(C)C)ccn1` (stereo not given), for which the INHIBITION is reported as 30%.

With `CCc1nc(CN(C)CC(c2cccs2)N2CCOCC2)no1` (stereo not given), the INHIBITION was 36.4%.

Consider `CSc1ccc(-c2noc(CN(CC(C)C)CC(C)C)n2)cc1`, for which the INHIBITION was 65.8%.

With `O=c1c2sccc2nc2n1CCN(Cc1cccs1)CC2`, the INHIBITION is -3.41%.

Turning to `Cc1noc(C(C)N2CCN(c3ncnc4sccc34)CC2)n1` (stereo not given), the INHIBITION amounted to 68.8%.

Regarding `O=c1[nH]c2nc(NCC3CCCO3)ncc2c(=O)n1-c1cccc(F)c1` (stereo not given), the INHIBITION was -26.2%.

For the molecule `COc1ccccc1NC(=O)NCC(O)c1ccc(F)cc1F` (stereo not given), the INHIBITION is reported as 12.7%.

Consider `Cc1nc(NCc2nccn2C)cc(C2COCCN2)n1` (stereo not given), for which the INHIBITION was determined as 23.375%.

Take `CC(C)(C)c1n[nH]cc1CN1CCc2nc3ccsc3c(=O)n2CC1`: the INHIBITION was found to be 50.6%.

Take `O=C(CCn1cnnn1)N1CCCC(CO)(CCCc2ccccc2)C1` (stereo not given): the INHIBITION is given as 23.1%.

In the case of `CCN(C(C)=O)c1nc(CN2CCCC2Cn2cncn2)cs1` (stereo not given), the INHIBITION is listed as -6.44%.

Regarding `CCNC(=O)CCN1CCC(c2cc(N3CCOCC3)nc(C)n2)CC1`, the INHIBITION was determined as 38.5%.

In the case of `COC(=O)CCN(C)C(=O)c1csc(Cc2ccccc2F)n1`, the INHIBITION came to 91.3%.

`CCN(CCOC)C(=O)c1ccc2c(c1)nc(N1CC[C@H](O)C1)n2C`: the INHIBITION was 1.74%.

As to `CCn1nc(C)c2nnn(CC(=O)Nc3ccc(C)c(C)c3)c(=O)c21`, the INHIBITION was 11%.

For `CCC[C@H]1CN(S(=O)(=O)c2cc(C)ccc2F)C[C@@H]1N`, the INHIBITION was determined as 44.2%.

With `Cc1ccc(C)c(S(=O)(=O)NCCC(=O)NCc2ccoc2)c1`, the INHIBITION is reported as -0.514%.

`O=c1cc(N2CCNCC2)cnn1Cc1noc(C2CCCC2)n1`: the INHIBITION was found to be 78.6%.

Regarding `CCc1ncc(C(=O)NCCN2CCNC2=O)cn1`, the INHIBITION was found to be 22.285%.

As for `O=C(C1CCC1)N1C[C@@H](c2ccsc2)[C@@H]2CN(C3CCCC3)CC[C@@H]21`, the INHIBITION is listed as 5.34%.

For `CCn1c(-c2ccccc2)nn(CC(=O)NCCc2ccc(C)o2)c1=O`, the INHIBITION is on record as -19.1%.

As for `CCN1CCC2(CN(C(C)=O)CC23CCN(CC2CC2)CC3)C1=O` (stereo not given), the INHIBITION came to -23.3%.

On to `O=C1NCC[C@]12CN(Cc1nccs1)C[C@H]2c1ccccc1`, for which the INHIBITION came to 45.8%.

For the molecule `Cc1noc2nc(C3CCCN(Cc4cccnc4)C3)cc(C(F)F)c12` (stereo not given), the INHIBITION is recorded as 41.2%.

In the case of `CN(C)[C@@H]1CN(C(=O)c2cc3ccc(F)cc3[nH]2)C[C@H]1O`, the INHIBITION was 18.15%.

`COCc1nn(CC2CC2)c2c1CN(Cc1ccco1)CC2`: the INHIBITION stood at 26%.

Turning to `CCC1CN(CCNS(C)(=O)=O)c2ccccc2O1` (stereo not given), the INHIBITION is listed as -4.46%.

For `CN(C)S(=O)(=O)NCC1OCCc2cn(CC3CCOCC3)nc21` (stereo not given), the INHIBITION came to 20.1%.

As for `CN1CCC(N2CCOC[C@H]2c2nc(C(C)(C)C)c[nH]2)CC1`, the INHIBITION is reported as 49.5%.

For `COCCN(C)C[C@H]1C[C@H](CO)CN(C(=O)c2ccc(=O)n(C)c2)C1`, the INHIBITION is recorded as 50.7%.

Take `COCC(=O)N1CC[C@@H]2CN(Cc3cccnc3)S(=O)(=O)[C@@H]2CC1`: the INHIBITION is on record as 43%.

Take `COc1c(C2CCCN2C(=O)c2ccc3[nH]cnc3c2)c(C)nn1C` (stereo not given): the INHIBITION was found to be -2.19%.

`Cc1ccc(C(=O)N2C[C@@H]3CN(c4ncccn4)C[C@@H]3C2)cc1`: the INHIBITION is -13.7%.

Regarding `CO[C@@H]1CCN(C(=O)Cc2cccc(F)c2)[C@H]1Cc1cccnc1`, the INHIBITION was found to be 19.6%.

As for `CC(C)c1ocnc1C(=O)NC1(c2cccc(F)c2)CCOCC1`, the INHIBITION is on record as 60.3%.

Turning to `Cc1nn(-c2ccccc2)cc1C(=O)N1CCCC(n2cccn2)C1` (stereo not given), the INHIBITION is 66.4%.

As to `CCS(=O)(=O)N1CCN(Cc2ccncc2)c2nc(C)ccc2C1`, the INHIBITION worked out at 48.6%.

Turning to `COCCN1C(=O)CCC12CCC(NCc1ccc(OC)cc1)CC2` (stereo not given), the INHIBITION is given as 15.3%.

Consider `CCCNC(=O)c1c(-n2cnnn2)sc2c1CCC2`, for which the INHIBITION was found to be 26.1%.

As to `CCOCC(=O)N1CCC(Cc2nnc(SC)n2C)CC1`, the INHIBITION was found to be 48%.

With `c1cncc(-c2ccc3c(c2)C2(CC3)CCN(c3nncs3)CC2)c1`, the INHIBITION was 76.8%.

Turning to `Cc1nc(CN2Cc3nccn3CC(CN3CCOCC3)C2)cs1` (stereo not given), the INHIBITION came out at -40.1%.

For the molecule `Cn1cc2ncn(C3CCN(c4ccccc4F)CC3)c(=O)c2n1`, the INHIBITION is given as -6.03%.

Consider `CCN(CC)S(=O)(=O)NCC1Cc2ccccc2O1` (stereo not given), for which the INHIBITION is 7.65%.

With `CC1CCC(NC(=O)CNC2(c3ccc(Br)cc3)CCOCC2)CC1` (stereo not given), the INHIBITION is on record as 12.8%.

With `O=C(c1ccno1)N1C[C@@H](F)[C@@H](OCc2nc3ccccc3o2)C1`, the INHIBITION came to 56.3%.

In the case of `Cc1ccc(F)c(NCc2ccc(C(=O)N(C)C)[nH]2)c1`, the INHIBITION was -17.9%.

As to `CCNC(=O)[C@@H]1C[C@@H](N)CN1Cc1ccc2cccc(Cl)c2n1`, the INHIBITION is 11.9%.

On to `Cc1cc(C(=O)N2CCn3c(COCC4CCCC4)cnc3C2C)on1` (stereo not given), for which the INHIBITION is 37.3%.

For `CNC(=O)N1CCC(=Cc2ccccc2)CC1`, the INHIBITION turned out to be -27.4%.

Values taken from ChEMBL document CHEMBL4513216, “Probing the Open Global Health Chemical Diversity Library for Multistage-Active Starting Points for Next-Generation Antimalarials” (ACS Infect Dis, 2020).
